DUX4 inh = inhibitors of DUX4-driven ZSCAN4 reporter expression, primary screen, 293T cells, Gaussia and Italica luciferase; 293T-iDUX4 ZSCAN4-Gaussia luciferase reporter, 24 h; active compounds read low; activity change, negative = inhibition, % (test concentration not listed); 37,000 tested, 0.8% active;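 active = mean inhibition of at least 10% in the main channel, exceeding the control channel by a set limit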;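 also: 0% = median of neutral control wells and -100% = median of positive control wells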
The depositor's hits bear a star; ! = not confirmed by another sample. The entries come from a sample that favours hits as a whole.

SMILES	DUX4 inh
CN1C(=O)c2cc(NC(=O)c3cccs3)ccc2OC[C@@H]2O[C@@H](CC(=O)NCCN3CCCCC3)CC[C@H]21	1
CC(=O)N(C)C[C@H]1[C@@H](c2ccc(C#CC(C)C)cc2)[C@@H](CO)N1C(=O)C1CCC1	2
C[C@H]1CN([C@@H](C)CO)C(=O)c2c(c3ccccc3n2C)-c2ccccc2CO[C@@H]1CN(C)Cc1ccc(Cl)c(Cl)c1	-49*
CCCNC(=O)N1C[C@@H]2N[C@H](C1)C2c1ccc(-c2cccc(F)c2)cc1 (some centres undefined)	-43*!
COCCNC(=O)C[C@H]1C[C@H]2c3cc(NC(=O)Nc4ccccc4F)ccc3O[C@H]2[C@H](CO)O1	-3
O=C(c1ccccc1)N1CC[C@H]2[C@H](CO)Nc3ccc(C#Cc4cccc(F)c4)cc3[C@H]21	1
C[C@H]1CN([C@@H](C)CO)C(=O)CCCn2nncc2CO[C@@H]1CN(C)Cc1ccc(O)cc1	0
c1ccc(-c2ccc(C3[C@H]4CNC[C@@H]3N4Cc3nccs3)cc2)cc1 (some centres undefined)	9
C[C@@H]1CN([C@H](C)CO)C(=O)c2c(c3ccccc3n2C)-c2ccccc2CO[C@H]1CN(C)Cc1cccc(O)c1	4
COc1ccccc1C#Cc1ccc2c(c1)[C@@H]1NCC[C@@H]1[C@H](CO)N2	-23*
CN1C[C@H](O)COC[C@@H]2O[C@H](CC(=O)NC3CCCC3)CC[C@H]21	5
COc1ccc2c3c(n(C)c2c1)[C@@H](CO)N(Cc1ccncc1)CC31CN(C(=O)NC(C)C)C1	5
CNC(=O)C[C@H]1CC[C@H]2[C@@H](COc3ccc(NC(=O)Nc4ccccc4F)cc3C(=O)N2C)O1	1
O=S(=O)(c1ccc(-c2ccccc2)cc1)N1C[C@@H]2N[C@H](C1)C2c1ccc(-c2ccncc2)cc1 (some centres undefined)	-33*
Cn1cnc(S(=O)(=O)N2CCCCN3[C@H](CO)[C@H](c4ccc(-c5cccc(F)c5)cc4)[C@H]3C2)c1	1
CCN1[C@H](C(=O)NC2CCC2)[C@@H](CO)[C@@H]2Cn3c(ccc(-c4ccc(OC)cc4)c3=O)[C@@H]21	5
Cc1ccc(-c2ccc(C3[C@@H]4CN(Cc5cccnc5)C[C@H]3N4)cc2)cc1 (some centres undefined)	-22*!
O=C(NC1CCCC1)[C@H]1[C@H](CO)[C@H]2Cn3c(ccc(-c4ccncc4)c3=O)[C@H]2N1CCc1ccccc1	1
C[C@@H](O)C#Cc1ccc([C@H]2[C@H]3CN(S(=O)(=O)c4ccccc4)CCCCN3[C@H]2CO)cc1	2
COc1ccc2c3c(n(C)c2c1)[C@@H](CO)N(C(=O)c1ccccc1)CC31CCN(CC2CC2)CC1	-2
Cc1cccc(-c2ccc(C3[C@@H]4CN(Cc5cccnc5)C[C@H]3N4)cc2)c1 (some centres undefined)	20
Cc1ccccc1-c1ccc([C@@H]2[C@@H](CO)N3CCCCN(S(=O)(=O)c4ccc(F)cc4)C[C@H]23)cc1	-40*
Cc1ccccc1S(=O)(=O)N1C[C@H]2[C@@H](c3ccccc31)[C@@H](CO)N2C(=O)CC1CC1	0
C[C@@H]1CN([C@H](C)CO)C(=O)c2c(c3ccccc3n2C)-c2ccccc2CO[C@@H]1CN(C)Cc1cccc(C(F)(F)F)c1	-5
CCCNC(=O)C[C@@H]1CC[C@H]2[C@@H](COC[C@H](O)CN2C(=O)Nc2cccc(Cl)c2)O1	3
SMILES	DUX4 inh
CN1C(=O)c2cc(NC(=O)Nc3cccc(Cl)c3)ccc2OC[C@@H]2O[C@@H](CC(=O)NCCc3ccncc3)CC[C@@H]21	-1
COc1ccc2c3c(n(C)c2c1)[C@@H](CO)N(C)CC31CCN(CC2CC2)CC1	9
C[C@H]1CCCCO[C@H](CN(C)S(=O)(=O)c2ccc(Cl)cc2)[C@@H](C)CN([C@@H](C)CO)C(=O)c2cc(NS(=O)(=O)c3cn(C)cn3)ccc2O1	0
C[C@@H]1CN([C@H](C)CO)C(=O)c2c(c3ccccc3n2C)-c2ccccc2CO[C@@H]1CN(C)Cc1ccncc1	-1
C/C=C/c1ccc([C@H]2[C@@H](C#N)N(c3nc(CC)cs3)[C@@H]2CO)cc1	3
COc1ccc(C#Cc2ccc3c(c2)[C@@H]2[C@@H](CCN2C(=O)c2ccccc2F)[C@@H](CO)N3)cc1	11
Cc1noc(C)c1S(=O)(=O)N(C)C[C@@H]1Oc2ccc(NC(=O)Nc3ccc4c(c3)OCO4)cc2C(=O)N([C@@H](C)CO)C[C@@H]1C	-2
C/C=C/c1ccc([C@@H]2[C@@H](CO)N3CCCCN(C(=O)Nc4ccc(OC)cc4)C[C@@H]23)cc1	-27*
O=C(c1ccccc1F)N1CC[C@@H]2[C@@H](CO)Nc3ccc(C#Cc4ccccc4F)cc3[C@@H]21	-3
C/C=C/c1ccc([C@H]2[C@@H](CO)N3CCCCN(C(=O)Nc4ccc(OC)cc4)C[C@H]23)cc1	-9

Screening data deposited in PubChem by Broad Institute.
